Results published in paper PMC7862700, “An all-to-all approach to the identification of sequence-specific readers for epigenetic DNA modifications on cytosine”.

Legend:
Test in all cases: DAPPL (digital affinity profiling via proximity ligation, sequencing); 10 mM Tris-HCl pH 7.5, 50 mM NaCl, 1 mM DTT, 4% glycerol, room temperature, 30 min; GST-TFs on glutathione beads, 16-mer random dsDNA library, 0.1% formaldehyde crosslink after washing; high values mean tight binding
[1] = target: T1, FLI1 (Homo sapiens, UniProt Q01543 1-452); settings: protein: recombinant; tags: N-terminal GST; dsDNA, one strand shown
T1 sequence: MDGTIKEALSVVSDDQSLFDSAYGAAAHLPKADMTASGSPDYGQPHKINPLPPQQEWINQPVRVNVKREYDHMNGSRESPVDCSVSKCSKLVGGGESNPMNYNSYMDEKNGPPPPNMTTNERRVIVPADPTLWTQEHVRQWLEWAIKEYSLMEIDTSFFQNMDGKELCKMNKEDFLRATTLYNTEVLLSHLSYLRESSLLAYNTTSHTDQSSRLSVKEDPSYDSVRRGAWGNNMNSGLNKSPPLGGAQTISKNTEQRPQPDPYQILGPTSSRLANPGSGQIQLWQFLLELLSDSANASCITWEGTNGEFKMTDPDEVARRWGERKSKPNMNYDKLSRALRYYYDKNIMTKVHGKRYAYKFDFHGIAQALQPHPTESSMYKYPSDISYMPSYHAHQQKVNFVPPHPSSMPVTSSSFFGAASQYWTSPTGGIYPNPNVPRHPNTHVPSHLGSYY
Method in brief: (§1)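 Binding signal is each hexamer's read frequency for a factor divided by its frequency in the tag-only sample. The factors were GST-fused human transcription factors from yeast, captured on glutathione beads, DNA-barcoded and pooled with that sample. Pools were incubated with 200 nmole of a random double-stranded 16-mer DNA library in Tris/NaCl/DTT/glycerol buffer at room temperature for 30 min, then washed, crosslinked with 0.1% formaldehyde, proximity-ligated with BsaI/T4 ligase (1 h, 37 °C), PCR-amplified and sequenced on an Illumina NextSeq500.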

[2] = target: T2, ELK1 (Homo sapiens, UniProt P19419 1-428); settings: protein: recombinant; tags: N-terminal GST; dsDNA, one strand shown
T2 sequence: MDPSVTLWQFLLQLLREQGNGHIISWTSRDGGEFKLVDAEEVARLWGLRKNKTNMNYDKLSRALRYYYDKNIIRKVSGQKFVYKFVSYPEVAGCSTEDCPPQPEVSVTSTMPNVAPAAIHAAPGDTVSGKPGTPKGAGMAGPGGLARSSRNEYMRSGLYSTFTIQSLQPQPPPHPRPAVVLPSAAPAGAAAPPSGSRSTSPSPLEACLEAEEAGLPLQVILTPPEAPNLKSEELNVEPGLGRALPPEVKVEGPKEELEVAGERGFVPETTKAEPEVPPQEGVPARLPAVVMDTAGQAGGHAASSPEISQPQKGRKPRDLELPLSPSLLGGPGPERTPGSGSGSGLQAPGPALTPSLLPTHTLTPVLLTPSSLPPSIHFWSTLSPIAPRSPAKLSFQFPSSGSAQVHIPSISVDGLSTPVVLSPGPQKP
Method in brief: as §1

[3] = target: T3, GABPA (Homo sapiens, UniProt Q06546 1-454); settings: protein: recombinant; tags: N-terminal GST; dsDNA, one strand shown
T3 sequence: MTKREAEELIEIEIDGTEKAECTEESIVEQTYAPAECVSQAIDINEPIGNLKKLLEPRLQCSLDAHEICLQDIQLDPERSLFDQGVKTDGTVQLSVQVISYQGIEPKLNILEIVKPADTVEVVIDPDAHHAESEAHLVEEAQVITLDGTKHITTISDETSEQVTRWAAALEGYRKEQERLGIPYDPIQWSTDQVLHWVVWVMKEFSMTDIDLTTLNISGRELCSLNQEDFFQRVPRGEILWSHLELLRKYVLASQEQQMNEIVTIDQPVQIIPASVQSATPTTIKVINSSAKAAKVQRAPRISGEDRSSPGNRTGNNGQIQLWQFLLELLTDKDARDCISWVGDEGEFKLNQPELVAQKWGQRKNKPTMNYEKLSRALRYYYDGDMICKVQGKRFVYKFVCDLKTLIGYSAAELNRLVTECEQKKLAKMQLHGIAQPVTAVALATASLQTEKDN
Method in brief: as §1

[4] = target: T4, ERG (Homo sapiens, UniProt P11308 1-479); settings: protein: recombinant; tags: N-terminal GST; dsDNA, one strand shown
T4 sequence: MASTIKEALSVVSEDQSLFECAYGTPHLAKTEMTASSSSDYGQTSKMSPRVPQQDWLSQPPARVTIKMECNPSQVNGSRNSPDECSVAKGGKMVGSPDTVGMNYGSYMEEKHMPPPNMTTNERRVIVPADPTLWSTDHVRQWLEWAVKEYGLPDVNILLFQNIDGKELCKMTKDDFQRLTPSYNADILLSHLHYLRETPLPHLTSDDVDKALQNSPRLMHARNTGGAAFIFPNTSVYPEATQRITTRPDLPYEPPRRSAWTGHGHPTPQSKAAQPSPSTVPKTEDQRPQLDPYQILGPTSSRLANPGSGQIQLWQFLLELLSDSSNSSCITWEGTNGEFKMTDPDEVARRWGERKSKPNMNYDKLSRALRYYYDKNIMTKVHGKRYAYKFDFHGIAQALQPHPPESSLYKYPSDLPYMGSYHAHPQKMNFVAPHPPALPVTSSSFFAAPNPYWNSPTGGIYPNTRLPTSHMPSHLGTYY
Method in brief: as §1

[5] = target: ELF1 (Homo sapiens, UniProt P32519 1-619); settings: protein: recombinant; tags: N-terminal GST; dsDNA, one strand shown
ELF1, sequence (P32519 whole entry): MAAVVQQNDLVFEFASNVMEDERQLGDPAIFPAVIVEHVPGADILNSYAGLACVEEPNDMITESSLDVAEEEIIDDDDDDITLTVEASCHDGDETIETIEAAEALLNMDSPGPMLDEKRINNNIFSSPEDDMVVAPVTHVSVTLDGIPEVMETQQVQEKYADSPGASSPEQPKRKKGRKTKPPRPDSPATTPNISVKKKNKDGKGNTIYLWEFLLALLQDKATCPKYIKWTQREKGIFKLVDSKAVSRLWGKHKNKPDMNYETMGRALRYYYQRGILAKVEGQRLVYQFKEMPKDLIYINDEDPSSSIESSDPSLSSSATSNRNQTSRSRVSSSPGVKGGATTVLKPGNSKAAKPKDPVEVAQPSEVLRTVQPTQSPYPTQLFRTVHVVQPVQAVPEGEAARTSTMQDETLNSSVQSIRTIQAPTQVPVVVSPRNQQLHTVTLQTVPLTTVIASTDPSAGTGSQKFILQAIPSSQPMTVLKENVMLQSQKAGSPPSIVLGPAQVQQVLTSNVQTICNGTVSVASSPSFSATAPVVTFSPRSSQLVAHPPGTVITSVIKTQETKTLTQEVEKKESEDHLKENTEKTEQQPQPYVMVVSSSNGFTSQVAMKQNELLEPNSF
Method in brief: as §1

[6] = target: T5, EHF (Homo sapiens, UniProt Q9NZC4 1-300); settings: protein: recombinant; tags: N-terminal GST; dsDNA, one strand shown
T5 sequence: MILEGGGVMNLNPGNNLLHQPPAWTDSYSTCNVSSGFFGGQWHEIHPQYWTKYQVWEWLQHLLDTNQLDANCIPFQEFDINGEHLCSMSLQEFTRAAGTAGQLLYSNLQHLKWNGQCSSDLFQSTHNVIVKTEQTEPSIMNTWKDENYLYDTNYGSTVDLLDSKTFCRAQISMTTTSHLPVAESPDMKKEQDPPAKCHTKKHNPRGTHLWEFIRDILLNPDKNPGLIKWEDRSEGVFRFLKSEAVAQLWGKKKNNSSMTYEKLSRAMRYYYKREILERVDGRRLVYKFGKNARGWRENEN
Method in brief: as §1

[7] = target: SPI1 (Homo sapiens, UniProt P17947 1-270); settings: protein: recombinant; tags: N-terminal GST; dsDNA, one strand shown
Method in brief: as §1

[8] = target: SPIB (Homo sapiens, UniProt Q01892 1-262); settings: protein: recombinant; tags: N-terminal GST; dsDNA, one strand shown
SPIB, sequence (Q01892 whole entry): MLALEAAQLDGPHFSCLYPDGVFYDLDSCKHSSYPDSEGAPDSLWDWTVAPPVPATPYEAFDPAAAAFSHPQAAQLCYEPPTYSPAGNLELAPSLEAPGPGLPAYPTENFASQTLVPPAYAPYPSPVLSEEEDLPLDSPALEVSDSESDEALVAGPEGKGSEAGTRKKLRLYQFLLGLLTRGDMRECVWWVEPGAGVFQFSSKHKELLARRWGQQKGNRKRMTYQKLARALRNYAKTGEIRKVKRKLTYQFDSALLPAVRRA
Method in brief: as §1

[9] = target: T6, ELK3 (Homo sapiens, UniProt P41970 1-407); settings: protein: recombinant; tags: N-terminal GST; dsDNA, one strand shown
T6 sequence: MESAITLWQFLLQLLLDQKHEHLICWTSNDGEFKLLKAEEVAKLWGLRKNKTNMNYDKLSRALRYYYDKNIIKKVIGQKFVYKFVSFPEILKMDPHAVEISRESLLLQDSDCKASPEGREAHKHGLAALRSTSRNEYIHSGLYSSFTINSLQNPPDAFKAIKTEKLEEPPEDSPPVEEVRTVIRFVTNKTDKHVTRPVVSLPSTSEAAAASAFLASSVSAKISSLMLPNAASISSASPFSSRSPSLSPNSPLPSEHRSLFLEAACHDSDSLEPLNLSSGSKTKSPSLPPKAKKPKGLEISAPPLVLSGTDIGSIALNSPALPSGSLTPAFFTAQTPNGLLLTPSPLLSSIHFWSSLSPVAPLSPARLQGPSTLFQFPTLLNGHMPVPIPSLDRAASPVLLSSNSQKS
Method in brief: as §1

[10] = target: T7, FEV (Homo sapiens, UniProt Q99581 1-238); settings: protein: recombinant; tags: N-terminal GST; dsDNA, one strand shown
T7 sequence: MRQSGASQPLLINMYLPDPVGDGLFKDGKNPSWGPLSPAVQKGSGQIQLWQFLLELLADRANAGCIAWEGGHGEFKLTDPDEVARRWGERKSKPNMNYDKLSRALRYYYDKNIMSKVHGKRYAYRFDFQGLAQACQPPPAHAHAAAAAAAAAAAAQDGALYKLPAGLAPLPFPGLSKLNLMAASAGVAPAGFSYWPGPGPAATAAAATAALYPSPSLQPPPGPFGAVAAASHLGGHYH
Method in brief: as §1

[11] = target: ETV5 (Homo sapiens, UniProt P41161 1-510); settings: protein: recombinant; tags: N-terminal GST; dsDNA, one strand shown
ETV5, sequence (P41161 whole entry): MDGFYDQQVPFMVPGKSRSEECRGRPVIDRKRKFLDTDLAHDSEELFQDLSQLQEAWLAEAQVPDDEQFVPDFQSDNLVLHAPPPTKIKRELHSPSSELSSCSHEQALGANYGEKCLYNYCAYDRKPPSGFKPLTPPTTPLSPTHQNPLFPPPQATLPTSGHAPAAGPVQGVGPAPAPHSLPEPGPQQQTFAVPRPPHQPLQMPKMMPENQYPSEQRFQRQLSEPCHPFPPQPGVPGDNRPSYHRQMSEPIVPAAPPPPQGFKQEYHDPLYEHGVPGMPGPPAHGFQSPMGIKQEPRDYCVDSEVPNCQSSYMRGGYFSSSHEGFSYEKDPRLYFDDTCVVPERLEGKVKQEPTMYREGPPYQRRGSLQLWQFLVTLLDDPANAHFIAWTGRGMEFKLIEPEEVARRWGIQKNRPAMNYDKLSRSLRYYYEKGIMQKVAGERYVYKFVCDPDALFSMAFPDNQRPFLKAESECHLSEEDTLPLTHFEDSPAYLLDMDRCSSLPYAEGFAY
Method in brief: as §1

[12] = target: HSF1 (Homo sapiens, UniProt Q00613 1-529); settings: protein: recombinant; tags: N-terminal GST; chain copies: 3; dsDNA, one strand shown
HSF1, sequence (Q00613 whole entry): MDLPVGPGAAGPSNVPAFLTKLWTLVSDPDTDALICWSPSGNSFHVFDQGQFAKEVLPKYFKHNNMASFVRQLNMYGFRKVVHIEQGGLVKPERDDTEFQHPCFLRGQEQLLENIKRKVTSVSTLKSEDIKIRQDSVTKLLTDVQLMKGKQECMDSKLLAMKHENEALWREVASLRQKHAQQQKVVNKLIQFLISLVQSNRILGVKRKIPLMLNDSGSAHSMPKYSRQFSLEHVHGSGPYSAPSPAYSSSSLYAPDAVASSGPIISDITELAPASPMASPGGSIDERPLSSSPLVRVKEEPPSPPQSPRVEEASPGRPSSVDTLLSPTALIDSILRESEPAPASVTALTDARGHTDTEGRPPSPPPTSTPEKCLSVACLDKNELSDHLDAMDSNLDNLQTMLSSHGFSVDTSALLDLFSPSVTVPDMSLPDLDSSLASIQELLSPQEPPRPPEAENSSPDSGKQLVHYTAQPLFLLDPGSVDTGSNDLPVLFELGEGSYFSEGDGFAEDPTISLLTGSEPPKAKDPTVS
Method in brief: as §1

[13] = target: T8, SPIC (Homo sapiens, UniProt Q8N5J4 1-248); settings: protein: recombinant; tags: N-terminal GST; dsDNA, one strand shown
T8 sequence: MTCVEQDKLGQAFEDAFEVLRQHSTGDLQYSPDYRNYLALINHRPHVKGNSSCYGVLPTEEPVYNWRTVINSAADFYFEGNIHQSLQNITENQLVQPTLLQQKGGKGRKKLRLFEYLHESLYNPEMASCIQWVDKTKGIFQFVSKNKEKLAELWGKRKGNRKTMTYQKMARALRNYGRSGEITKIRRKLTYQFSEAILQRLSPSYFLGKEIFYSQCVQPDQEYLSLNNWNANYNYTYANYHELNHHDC
Method in brief: as §1

[14] = target: ELF4 (Homo sapiens, UniProt Q99607 1-663); settings: protein: recombinant; tags: N-terminal GST; dsDNA, one strand shown
ELF4, sequence (Q99607 whole entry): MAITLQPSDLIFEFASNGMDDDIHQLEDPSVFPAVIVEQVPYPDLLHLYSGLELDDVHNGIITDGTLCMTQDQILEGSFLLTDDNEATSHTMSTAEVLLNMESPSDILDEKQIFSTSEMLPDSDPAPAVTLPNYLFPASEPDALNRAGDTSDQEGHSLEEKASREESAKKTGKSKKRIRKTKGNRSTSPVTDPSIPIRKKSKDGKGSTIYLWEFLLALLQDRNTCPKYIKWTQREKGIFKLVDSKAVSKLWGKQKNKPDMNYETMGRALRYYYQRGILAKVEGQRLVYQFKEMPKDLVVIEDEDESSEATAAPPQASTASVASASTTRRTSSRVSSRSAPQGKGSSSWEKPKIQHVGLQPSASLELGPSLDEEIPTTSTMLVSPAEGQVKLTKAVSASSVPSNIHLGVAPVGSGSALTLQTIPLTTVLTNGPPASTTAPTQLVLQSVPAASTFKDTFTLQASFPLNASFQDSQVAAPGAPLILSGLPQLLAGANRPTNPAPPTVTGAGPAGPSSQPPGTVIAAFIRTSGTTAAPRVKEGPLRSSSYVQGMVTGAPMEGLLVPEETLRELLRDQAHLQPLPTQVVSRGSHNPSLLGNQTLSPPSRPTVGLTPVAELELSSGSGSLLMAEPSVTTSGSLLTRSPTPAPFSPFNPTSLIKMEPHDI
Method in brief: as §1

[15] = target: T9, ELK4 (Homo sapiens, UniProt P28324-2 1-405); settings: protein: recombinant; tags: N-terminal GST; dsDNA, one strand shown
T9 sequence: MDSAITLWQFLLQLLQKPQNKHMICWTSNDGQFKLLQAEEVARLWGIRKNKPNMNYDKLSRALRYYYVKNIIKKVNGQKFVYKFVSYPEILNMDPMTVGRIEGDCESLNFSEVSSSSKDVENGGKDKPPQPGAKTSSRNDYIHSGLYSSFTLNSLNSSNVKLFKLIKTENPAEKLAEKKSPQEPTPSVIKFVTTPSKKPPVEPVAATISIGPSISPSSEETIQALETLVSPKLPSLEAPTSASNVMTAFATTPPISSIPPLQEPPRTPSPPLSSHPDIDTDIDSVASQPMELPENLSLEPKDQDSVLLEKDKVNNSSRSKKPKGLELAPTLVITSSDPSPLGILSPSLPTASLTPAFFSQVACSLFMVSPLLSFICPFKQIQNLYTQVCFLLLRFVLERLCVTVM
Method in brief: as §1

[16] = target: T10, ETV2 (Homo sapiens, UniProt O00321 1-342); settings: protein: recombinant; tags: N-terminal GST; dsDNA, one strand shown
T10 sequence: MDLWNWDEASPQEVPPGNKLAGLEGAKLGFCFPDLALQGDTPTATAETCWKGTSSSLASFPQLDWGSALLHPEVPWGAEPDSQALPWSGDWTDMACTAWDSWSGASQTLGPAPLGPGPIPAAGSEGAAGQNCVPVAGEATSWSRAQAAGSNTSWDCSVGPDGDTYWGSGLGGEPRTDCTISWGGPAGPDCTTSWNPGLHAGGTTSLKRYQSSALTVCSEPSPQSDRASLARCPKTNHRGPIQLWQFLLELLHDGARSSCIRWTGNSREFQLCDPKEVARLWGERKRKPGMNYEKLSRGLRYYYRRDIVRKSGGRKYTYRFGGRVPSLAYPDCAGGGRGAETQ
Method in brief: as §1

[17] = target: T11, ELF3 (Homo sapiens, UniProt P78545 1-371); settings: protein: recombinant; tags: N-terminal GST; dsDNA, one strand shown
T11 sequence: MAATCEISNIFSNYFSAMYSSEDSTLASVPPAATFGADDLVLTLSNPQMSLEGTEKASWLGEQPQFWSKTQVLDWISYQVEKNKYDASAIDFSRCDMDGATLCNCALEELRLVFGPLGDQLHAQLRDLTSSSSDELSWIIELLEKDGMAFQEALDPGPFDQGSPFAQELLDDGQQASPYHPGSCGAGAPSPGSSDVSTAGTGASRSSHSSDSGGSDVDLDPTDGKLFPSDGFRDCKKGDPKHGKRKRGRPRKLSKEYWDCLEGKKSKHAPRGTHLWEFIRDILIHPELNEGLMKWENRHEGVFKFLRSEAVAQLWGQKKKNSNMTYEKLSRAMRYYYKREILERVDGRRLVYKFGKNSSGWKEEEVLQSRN
Method in brief: as §1

[18] = target: CRX (Homo sapiens, UniProt O43186 1-299); settings: protein: recombinant; tags: N-terminal GST; dsDNA, one strand shown
CRX, sequence (O43186 whole entry): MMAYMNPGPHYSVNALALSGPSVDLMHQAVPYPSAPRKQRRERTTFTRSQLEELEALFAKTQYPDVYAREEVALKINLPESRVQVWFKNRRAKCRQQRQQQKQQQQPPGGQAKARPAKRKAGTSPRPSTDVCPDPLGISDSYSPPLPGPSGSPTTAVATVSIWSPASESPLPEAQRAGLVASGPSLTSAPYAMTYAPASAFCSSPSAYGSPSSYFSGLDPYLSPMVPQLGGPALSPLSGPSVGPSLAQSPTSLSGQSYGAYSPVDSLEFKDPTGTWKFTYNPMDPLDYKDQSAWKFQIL
Method in brief: as §1

[19] = target: ETV1 (Homo sapiens, UniProt P50549 1-477); settings: protein: recombinant; tags: N-terminal GST; dsDNA, one strand shown
ETV1, sequence (P50549 whole entry): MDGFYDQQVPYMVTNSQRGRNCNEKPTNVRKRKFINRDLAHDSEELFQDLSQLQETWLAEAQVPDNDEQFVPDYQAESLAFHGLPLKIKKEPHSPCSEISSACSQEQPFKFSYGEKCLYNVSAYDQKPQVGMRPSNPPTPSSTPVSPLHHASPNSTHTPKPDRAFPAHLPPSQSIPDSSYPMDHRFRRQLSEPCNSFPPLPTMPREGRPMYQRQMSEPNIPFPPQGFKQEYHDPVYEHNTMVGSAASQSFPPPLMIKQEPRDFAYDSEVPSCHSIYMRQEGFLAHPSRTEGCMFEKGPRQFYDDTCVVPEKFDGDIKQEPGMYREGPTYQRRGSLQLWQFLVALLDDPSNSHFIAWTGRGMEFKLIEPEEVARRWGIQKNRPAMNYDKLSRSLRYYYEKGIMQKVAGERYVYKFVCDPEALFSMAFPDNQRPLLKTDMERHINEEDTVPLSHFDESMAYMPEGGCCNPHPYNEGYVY
Method in brief: as §1

For AAAATT, the binding signal [1] was 1.35 fold enrichment (6-mer frequency, TF over GST control), the binding signal [2] was 1.34 fold enrichment (6-mer frequency, TF over GST control) and the binding signal [3] was 1.38 fold enrichment (6-mer frequency, TF over GST control). The binding signal [4] was 1.28 fold enrichment (6-mer frequency, TF over GST control), the binding signal [5] was 1.34 fold enrichment (6-mer frequency, TF over GST control) and the binding signal [6] was 1.26 fold enrichment (6-mer frequency, TF over GST control). The binding signal [7] was 1.32 fold enrichment (6-mer frequency, TF over GST control), the binding signal [8] was 1.45 fold enrichment (6-mer frequency, TF over GST control) and the binding signal [9] was 1.33 fold enrichment (6-mer frequency, TF over GST control). For the same sequence, the binding signal [10] was 1.29 fold enrichment (6-mer frequency, TF over GST control), the binding signal [11] was 1.4 fold enrichment (6-mer frequency, TF over GST control) and the binding signal [12] was 1.73 fold enrichment (6-mer frequency, TF over GST control). The binding signal [13] was 1.2 fold enrichment (6-mer frequency, TF over GST control), the binding signal [14] was 1.41 fold enrichment (6-mer frequency, TF over GST control) and the binding signal [15] was 1.34 fold enrichment (6-mer frequency, TF over GST control). The binding signal [16] was 1.54 fold enrichment (6-mer frequency, TF over GST control), the binding signal [17] was 1.43 fold enrichment (6-mer frequency, TF over GST control) and the binding signal [18] was 1.46 fold enrichment (6-mer frequency, TF over GST control). For the same sequence, the binding signal [19] was 1.36 fold enrichment (6-mer frequency, TF over GST control).
